Rab9 prom act – qHTS Assay for Rab9 Promoter Activators. 320,000 compounds, 2.8% hits. Potency, µM (series often up to 9.22 µM), for inactives: at the highest dose activation, negative = inhibition, actives largely listed as activators. Huh7 Rab9 promoter-luciferase reporter, luminescence, 24 h; also: % of control where 0% means no effect; nearly all actives have a fitted effect of over 60% in size
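Huh7 reporter line, Rab9 promoter upstream of luciferase. Compound exposure 24 h at 37 °C in reduced-serum medium with 10% FBS. Read-out: luminescence.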
NPC1 promoter act – qHTS Assay for NPC1 Promoter Activators; Huh7 NPC1 promoter luciferase reporter, 24 h; Potency, µM (top dose mostly 9.22 µM), without a hit: at the highest dose activation, usual class: activators; 320,000 compounds, 2.4% hits; AID 485313, 2010; also: % of control where 0% means no effect; nearly all actives have a fitted effect of over 60% in size
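Compounds in DMSO were transferred onto Huh7 NPC1-luciferase reporter cells pre-incubated 2 h; after 24 h at 37 °C, Amplite reagent was dispensed and luminescence recorded 10 min later.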
ELG1 genotox – qHTS screen for small molecules that induce genotoxicity in human embryonic kidney (HEK293T) cells expressing luciferase-tagged ELG1; 330,000 compounds, 1.3% hits; HEK293T ELG1-luciferase reporter, luminescence, 16 h; AID 504466, 2011; Potency, µM (top dose mostly 46 µM), without a hit: at the top dose activity change, positive = activation, actives largely listed as activators; also: % of control where 0% means no effect; nearly all actives have a fitted effect of over 60% in size
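Reporter readout depends on ELG1 protein level, which increases with genetic stress. After 16 hr compound exposure at 37 °C, luciferase activity was quantified using ONE-Glo.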
ELG1 DNA repair – qHTS screen for small molecules that inhibit ELG1-dependent DNA repair in human embryonic kidney (HEK293T) cells expressing luciferase-tagged ELG1; HEK293T ELG1-luciferase reporter, luminescence, 16 h; DNA damage induced by 5-fluorouridine; Potency, µM (top dose mostly 46.1 µM), inactives show top-dose activity change, negative = inhibition, usual class: inhibitors; AID 504467, 2011; 330,000 compounds, 2.3% hits; also: % is scaled to controls: 0 for no effect and ±100 for the full control effect; nearly all actives have a fitted effect of over 55% in size
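Cells (2,000 per well) received 5-fluorouridine plus test compound or DMSO and were incubated 16 hr at 37 °C, 5% CO2. Luciferase activity was read by luminescence 30 min after ONE-Glo addition; signal suppression marked inhibition of damage-induced ELG1 function.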
FLuc counter – qHTS profiling assay for firefly luciferase inhibitor/activator using purifed enzyme and Km concentrations of substrates (counterscreen for miR-21 project); purified FLuc, Km substrates, luminescence inhibition; Potency, µM (top dose mostly 57.5 µM), for the others: at the top dose activity change, negative = inhibition, usual class: inhibitors; 360,000 compounds, 6.9% hits;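 also: plate controls were vehicle for no effect and reference inhibitor for full effect; nearly all actives have a fitted effect of over 55% in size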
Target sequence (P08659 whole entry, looked up): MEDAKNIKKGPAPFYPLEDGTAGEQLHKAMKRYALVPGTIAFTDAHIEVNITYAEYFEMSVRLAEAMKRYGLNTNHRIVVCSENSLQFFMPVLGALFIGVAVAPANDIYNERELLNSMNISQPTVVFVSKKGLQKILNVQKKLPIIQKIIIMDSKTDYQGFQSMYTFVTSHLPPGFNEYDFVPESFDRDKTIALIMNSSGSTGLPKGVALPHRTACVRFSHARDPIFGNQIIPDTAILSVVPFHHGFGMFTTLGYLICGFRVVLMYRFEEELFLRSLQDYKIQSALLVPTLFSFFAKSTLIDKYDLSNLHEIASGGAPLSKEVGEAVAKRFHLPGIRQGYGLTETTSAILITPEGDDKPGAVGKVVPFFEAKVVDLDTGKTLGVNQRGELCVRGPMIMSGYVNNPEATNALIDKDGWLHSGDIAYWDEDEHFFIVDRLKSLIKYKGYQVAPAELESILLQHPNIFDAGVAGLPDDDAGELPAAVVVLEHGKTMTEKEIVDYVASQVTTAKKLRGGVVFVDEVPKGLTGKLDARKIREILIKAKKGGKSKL
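Purified P. pyralis luciferase (10nM final) with 10uM D-luciferin and 10uM ATP (Km levels) in 50mM Tris acetate pH 7.5, 10mM Mg acetate, 0.01% Tween-20, 0.05% BSA; qHTS 6-point titration, ~60 µM downward; luminescence read.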
SMN2 splice enh – qHTS Assay for Enhancers of SMN2 Splice Variant Expression. HEK293 SMN2-luciferase splicing reporter, luminescence, 30-36 h. Potency, µM (highest dose often 46.1 µM), without a hit: at the highest dose activity change, positive = activation, actives largely listed as activators. 210,000 compounds, 2.8% hits. AID 1458, 2008; also: % of control where 0% means no effect; nearly all actives have a fitted effect of over 55% in size
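HEK293 cells carry an SMN2 […]–luciferase reporter in which exon 7 inclusion puts luciferase in frame. Cells were plated 10-12 h before compound addition, then incubated 30-36 h at 37C. ONE-Glo luminescence was read; sodium butyrate at 4.5 mM final served as control.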
Starred values were filed as active, the others as inactive; ? = inconclusive; / = no result given; ! = not confirmed by another sample; [ ] = remark or other dose. The list is not random: actives were taken first. Their share in the collection is about 9.2%. Calls follow the shape of the dose curve; as a rule, active = well fitted curve in the direction sought with a large enough effect; inconclusive = small, poorly fitted or top-dose-only effect, or another doubt; inactive = no such curve, though single readings can be large; an effect the other way counts as inactive or inconclusive. Potency is read from the fitted curve at half-maximal effect.

SMILES	Rab9 prom act	NPC1 promoter act	ELG1 genotox	ELG1 DNA repair	FLuc counter	SMN2 splice enh
CCn1nnc(NC(=O)c2ccc(-c3ccc(Cl)cc3)o2)n1	20%	19%	?	?	17µM*	26%
Cc1ccc2c(c1)C(c1ccccc1)N(C(=O)Cc1ccc(F)cc1)CC(=O)N2 (stereo not drawn)	/	/	/	/	4%	1%
O=C(CCCc1ccccc1)NC1CC(=O)N(c2ccc(Cl)cc2)C1 (stereo not drawn)	/	/	/	/	-3%	/
CCCNc1ccc(S(=O)(=O)N(C(C)C)C(C)C)cn1	0%	-2%	1%	3%	-6%	-2%
Cc1ccc(NC(=O)CSc2nnc(-c3cccnc3)n2-c2ccc(C)cc2)cc1	-1%	-1%	4%	?	1%	11%
COc1ccc(OC)c2sc(NC(=O)c3cccc(N4C(=O)CCC4=O)c3)nc12	0%	-1%	14%	-3%	2%	/
COc1ccc(OC)c(CNC(=O)C2CCN(S(=O)(=O)c3cn(C)cn3)CC2)c1	/	/	/	/	3%	/
CC12CCC(=O)N1C(C(=O)N1CCN(S(=O)(=O)c3cccc(Cl)c3)CC1)CS2 (stereo not drawn)	-1%	-1%	0%	15%	-2%	/
Cc1ccc(-c2noc(C3CCCN(S(=O)(=O)c4ccc5ccccc5c4)C3)n2)o1 (stereo not drawn)	-7%	0%	5%	-14%	?	-13%
CC[n+]1c(/C=C/C=C2/N(C)c3ccccc3C2(C)C)sc2ccccc21	-44%[46.1 µM]	-31%[46.1 µM]	/	/	/	/
CCOC(=O)c1[nH]c(C)c(C(=O)NC2CCCCC2)c1C	-2%	-2%	-5%	2%	4%	16%
CC(=O)N1CCN(S(=O)(=O)c2cccc(C(=O)OCC(=O)N(CCC#N)c3ccc(F)cc3)c2)CC1	-5%	-2%	-2%	-9%	0%	/
Cc1nn(CCCC(=O)NCc2ccccc2Br)c(=O)c2c1sc1ccccc12	/	/	/	/	-6%	/
CCOc1ccc(-c2csc(-c3nc(-c4ccc(Br)s4)cs3)n2)cc1	/	/	/	/	3%	2%
CCOCc1nnc(NC(=O)c2ccc(OC)cc2)s1	9%	27%	15%	?	-27%	18µM*
CCCCc1nn2c(=O)cc(COC(=O)CNC(=O)COc3ccc(C)cc3)nc2s1	/	/	/	/	-5%	/
CCc1ccc(C2=NNC(=Nc3cccc(S(=O)(=O)N(C)C)c3)SC2)cc1	10%	22%	4%	?	11µM*	-80%
O=C(CCCc1ccccc1)Nc1ccccn1	28%	13%	?	?	?	10%
CC(C)(C)S(=O)(=O)/C(C#N)=N/Nc1ccc(C#N)cc1	-3%	0%	-13%	18µM*	?	-44%
Cc1ccc(NC(=O)N2CCC(CN3CCCCC3)CC2)c(Cl)c1	/	/	/	/	0%	/
CCn1cc(C(=O)O)c(=O)c2cc(F)c(N3CCN(C(=S)NC(=O)c4ccccc4F)CC3)cc21	-1%	2%	-4%	?	1%	/
CCc1ccc(CNc2ncc(-c3cccc(OC)c3)n2C)cc1	/	/	/	/	-14%	-15%
Cc1cc2oc(C(=O)Nc3nonc3C)c(C)c2cc1C	4µM*	1.1µM*	10µM*	?	2.4µM*	/
CCOC(=O)N1CCN(C(=O)CSc2nc3c([nH]c4ccccc43)c(=O)n2CCOC)CC1	0%	3%	-8%	7.3µM*	1%	/
COc1ccc(-c2nc(SCC(=O)Nc3ccc4c(c3)OCO4)c(-c3ccc(F)cc3)[nH]2)cc1OC	/	/	/	/	-12%	12%
SMILES	Rab9 prom act	NPC1 promoter act	ELG1 genotox	ELG1 DNA repair	FLuc counter	SMN2 splice enh
CCN(CC)S(=O)(=O)c1ccc(N2CCOCC2)c(NC(=O)Cc2ccc(Cl)cc2)c1	4%	1%	-6%	?	-15%	/
Cn1c(=O)n(C)c2cc(N3CCOCC3)c(NS(=O)(=O)c3ccc(Br)cc3)cc21	/	/	/	/	0%	13µM*
Fc1c(F)c(F)c(/C=N/NC(=S)Nc2cccnc2)c(F)c1F	-7%	0%	-8%	?	3%	27%
Fc1cccc(/C=N/Nc2nccnc2Cl)c1	?	?	?	?	21µM*	/
O=C1N=C(N2CCCCC2)S/C1=C/C1=Cc2ccccc2OC1	20%	12%	?	?	2.4µM*	9%
CC(C)C[C@@H](CC(=O)N[C@H](CC(=O)N[C@@H]1CCNC[C@H]1C(=O)N[C@H](CC(=O)N[C@@H](CCC(=O)O)CC(=O)O)Cc1c[nH]c2ccccc12)C(C)C)NC(=O)[C@@H]1CCCC[C@H]1N	/	/	/	/	/	-7%
C/C(Cl)=C/CSc1nn2c(=O)c3ccccc3nc2s1	?	?	?	?	12µM*	27%
CN(C)c1ccc(C=C2C(=O)OC(C)(C(C)(C)C)OC2=O)cc1 (stereo not drawn)	7%	-1%	0%	4%	9.5µM*	3%
O=C(Cn1ccc2ccccc2c1=O)NCC(=O)Nc1ccc(F)cc1F	2%	-3%	0%	7%	-1%	/
CS(=O)(=O)Nc1ccc(C(=O)Nc2ccc3ccccc3c2)cc1	0.63µM*	?	?	?	2.4µM*	/
Cc1cccc(N=C2NN=C(c3c(C)[nH]c4ccccc34)CS2)c1	0%	-6%	-5%	?	-1%	-106%
CC1CCC2CC1C2(C)C (stereo not drawn)	/	/	/	/	/	-2%
CCOc1ccc(NS(=O)(=O)c2ccc3[nH]cc(C(=O)N(CC)CC)c(=O)c3c2)cc1	0.4µM*	0.45µM*	?	?	2.7µM*	3.5µM*
O=C(CSc1ccccc1)Nc1ccc(-c2nc3ccccc3[nH]2)cc1	3.2µM*	2.2µM*	?	?	?	8.9µM*
c1ccc([P+](CC[P+](c2ccccc2)(c2ccccc2)c2ccccc2)(c2ccccc2)c2ccccc2)cc1	/	/	/	/	/	-5%[9.22 µM]
Cc1cc(C)c(C(=O)COC(=O)Cn2c(C)csc2=O)cc1C	-1%	6%	11%	3%	17µM*	/
CC1(C)CCC(=O)N2CC[C@H]3C[C@H](OC(=O)Nc4ccccc4)C[C@@H]1[C@H]32	?	?	19%	?	19µM*	/
Cc1ccc2c(c1)C(c1ccncc1)=NNC(c1ccc(F)cc1)=N2	14%	6%	5%	0%	-15%	15%
COc1ccccc1/C=C1/C(=O)N(c2ccccc2)N=C1C	0%	-1%	0%	7%	27µM*	/
COc1ccc(Nc2cc(C)c3ccc(O)cc3n2)cc1	-3%	5%	7%	7%	24µM*	/
